Consider eight compounds from PubChem BioAssay (NCI).

Among the test systems are HCT-15 colon; HT29 colon; SNB-75 CNS; SNB-19 CNS; U251 CNS; PC-3 prostate; SK-MEL-5 melanoma; UACC-62 melanoma; LOX IMVI melanoma; SK-MEL-28 melanoma; SK-MEL-2 melanoma; EKVX NSCLC; SN12C renal; UO-31 renal; TK-10 renal; ACHN renal; CAKI-1 renal; A498 renal; CCRF-CEM leukemia; MOLT-4 leukemia.
Common to all, as to assay: NCI-60 one-dose screen, 48 h (100 = growth as untreated, 0 = no growth, -100 = all killed)
Common to all, as to conditions: 10 µM unless noted

This is part of a sample that, as a whole, favours compounds with a hit. Of some 83,000 tested, about 20% had one in any assay.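 Growth was measured after 48 h exposure to one concentration of compound in 96-well plates. Values under 10 count as active.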 Values without a mark were called inactive. Activity calls are given as the source filed them.

As for `CC1Cc2c(N(C)C)ncnc2N(C)c2ccc(Cl)cc21` (stereo not given), the growth is 18.8% with HCT-15 colon; 10.8% with HT29 colon; -12.4% (active) in the test on SNB-75 CNS; 39.1% in the test with SNB-19 CNS; 27.3% in the test with U251 CNS; 32.9% in the test on PC-3 prostate. The growth in the test with SK-MEL-5 melanoma was 11.1%; in the test on UACC-62 melanoma, 33.2%; with LOX IMVI melanoma it was 35.8%; in the test with SK-MEL-28 melanoma, 52.4%; with SK-MEL-2 melanoma, 27.3%; in the test on EKVX NSCLC, 29.3%. Also, the growth in the test with SN12C renal was 47.9%; in the test with UO-31 renal, 59.4%; with TK-10 renal, 31.8%; in the test on ACHN renal, 47.1%; with CAKI-1 renal it was 25.1%; in the test on A498 renal it was -12.5% (active). For the same compound, the results for the growth in the test on CCRF-CEM leukemia and in the test on MOLT-4 leukemia were 18.1% and 28.2%, respectively.
As to `C=C1C(=O)O[C@H]2[C@H]1CC/C(Cn1cc(-c3ccc(N)cc3)nn1)=C\CC[C@@]1(C)O[C@@H]21`, the growth in the test with HCT-15 colon was -46.9% (active); with HT29 colon, -59.4% (active); in the test with SNB-75 CNS, 25.6%; with SNB-19 CNS, 61.3%; in the test with U251 CNS, 34.1%; with PC-3 prostate, 24.1%. Besides, the growth in the test with SK-MEL-5 melanoma was 35.3%; with UACC-62 melanoma, -37.4% (active); in the test on LOX IMVI melanoma it was -63.6% (active); with SK-MEL-28 melanoma, -17% (active); in the test on SK-MEL-2 melanoma it was 41.9%; with EKVX NSCLC it was -19.9% (active). In addition, the growth was -7.63% (active) in the test with SN12C renal; -74.3% (active) in the test on UO-31 renal; 17.9% in the test on TK-10 renal; 3.22% (active) in the test with ACHN renal; 16.7% in the test with CAKI-1 renal; 44.1% with A498 renal. Also, the growth in the test on CCRF-CEM leukemia was -17.7% (active); with MOLT-4 leukemia it was 5.77% (active).
For `O=C1CCCCC=C1C[N+](=O)[O-]`, the growth in the test with HCT-15 colon is 75.2%; in the test with HT29 colon, 83.3%; in the test with SNB-75 CNS, 105%; with SNB-19 CNS, 97.5%; in the test with U251 CNS, 88.4%; in the test with PC-3 prostate it was 85.5%. The growth with SK-MEL-5 melanoma is 71.9%; in the test on UACC-62 melanoma, 91.8%; in the test with LOX IMVI melanoma, 81.1%; in the test on SK-MEL-28 melanoma it was 89.2%; in the test on SK-MEL-2 melanoma it was 102%; in the test on EKVX NSCLC it was 103%. Further, the growth was 95.7% in the test with SN12C renal; 53.5% in the test on UO-31 renal; 107% with TK-10 renal; 75.8% with ACHN renal; 76% in the test on CAKI-1 renal; 117% in the test on A498 renal. Also, the growth was 54.2% in the test on CCRF-CEM leukemia and 42.5% with MOLT-4 leukemia.
As to `CCN(Cc1ccc(CN(CC)C(=O)C(Br)Br)cc1)C(=O)C(Br)Br`, the growth in the test on HCT-15 colon is 24.5%; with HT29 colon it was 6.76% (active); with SNB-75 CNS, 54.9%; in the test with SNB-19 CNS, 60.8%; in the test on U251 CNS, -9.38% (active); in the test with PC-3 prostate, 41.3%. The growth was 12.3% in the test on SK-MEL-5 melanoma; 18.2% in the test on UACC-62 melanoma; 37.1% in the test on LOX IMVI melanoma; 36.7% in the test on SK-MEL-28 melanoma; 76.9% in the test with SK-MEL-2 melanoma; 31.3% in the test on EKVX NSCLC. Besides, the growth was 48.9% in the test with SN12C renal; 52.2% in the test on UO-31 renal; 48.1% in the test on TK-10 renal; 12.1% in the test on ACHN renal; 28.3% with CAKI-1 renal; 38.3% in the test with A498 renal. Further, the growth was 24.9% in the test with CCRF-CEM leukemia and 34.2% in the test on MOLT-4 leukemia.
For `COc1ccc(/C(=N/O)c2cc(F)c(F)c(OC)c2F)cc1O`, the growth in the test with HCT-15 colon was 22.9%; in the test on HT29 colon, 28%; in the test with SNB-75 CNS, -11% (active); in the test on SNB-19 CNS, 38.8%; in the test with U251 CNS it was 18.2%; in the test with PC-3 prostate, 21.5%. Besides, the growth in the test on SK-MEL-5 melanoma is 14.1%; in the test on UACC-62 melanoma, 29.8%; in the test on LOX IMVI melanoma, 46.5%; in the test with SK-MEL-28 melanoma, 66.9%; in the test with SK-MEL-2 melanoma, 3.65% (active); with EKVX NSCLC, 45.5%. Besides, the growth with SN12C renal was 45.7%; in the test with UO-31 renal it was 52.6%; with TK-10 renal, 88.7%; with ACHN renal it was 48.4%; in the test with CAKI-1 renal, 28.1%; in the test on A498 renal, 2.7% (active). Besides, the figures for the growth in the test with CCRF-CEM leukemia and in the test with MOLT-4 leukemia were 15.5% and 37.4%, respectively.
In the case of `CSc1ccccc1C#C/C=C\C#Cc1ccccc1N1CCCC1=O`, the growth in the test on HCT-15 colon is 37.6%; with HT29 colon, 24.1%; with SNB-75 CNS, 47%; in the test on SNB-19 CNS it was 88.5%; in the test with U251 CNS it was 34.3%; in the test with PC-3 prostate, 46.2%. The growth with SK-MEL-5 melanoma was 22.2%; in the test with UACC-62 melanoma, 34.4%; in the test on LOX IMVI melanoma, 30.8%; with SK-MEL-28 melanoma, 50.1%; in the test with SK-MEL-2 melanoma, 35.4%; with EKVX NSCLC, 55.3%. Besides, the growth in the test with SN12C renal is 72.1%; with UO-31 renal, 23.3%; in the test with TK-10 renal, 83.1%; in the test on ACHN renal, 57.9%; with CAKI-1 renal, 70.2%; with A498 renal it was 55.3%. The growth in the test on CCRF-CEM leukemia was 23.6%; with MOLT-4 leukemia it was 27.4%.
On to `CC(C)CCC[C@@H](C)[C@H]1CC[C@H]2[C@@H]3CC[C@H]4C/C(=N/O)CC[C@]4(C)[C@H]3CC[C@]12C`, for which the growth in the test with HCT-15 colon was 111%; in the test with HT29 colon, 105%; in the test on SNB-75 CNS, 96.9%; with SNB-19 CNS, 104%; in the test on U251 CNS, 96.6%; in the test with PC-3 prostate, 83.4%. For the same compound, the growth with SK-MEL-5 melanoma is 98.3%; with UACC-62 melanoma, 98.6%; with LOX IMVI melanoma, 96.6%; with SK-MEL-28 melanoma it was 116%; with SK-MEL-2 melanoma, 101%; with EKVX NSCLC, 101%. Moreover, the growth is 103% with SN12C renal; 94.3% with UO-31 renal; 105% in the test on TK-10 renal; 110% in the test on ACHN renal; 96.7% with CAKI-1 renal; 98.5% in the test with A498 renal. Also, the growth with CCRF-CEM leukemia is 100%; in the test on MOLT-4 leukemia it was 95.9%.
As for `O=C1CCCCN1CCCCC#Cc1ccccc1C#Cc1ccc([N+](=O)[O-])cc1`, the growth in the test with HCT-15 colon is 17.4%; with HT29 colon, 28.4%; in the test with SNB-75 CNS, 66.1%; in the test with SNB-19 CNS, 70.2%; in the test with U251 CNS, 28%; in the test with PC-3 prostate, 31.9%. The growth was 3.34% (active) in the test with SK-MEL-5 melanoma; 25.8% with UACC-62 melanoma; 6.11% (active) with LOX IMVI melanoma; 46.1% in the test with SK-MEL-28 melanoma; 5.87% (active) with SK-MEL-2 melanoma; 74.8% with EKVX NSCLC. Further, the growth was 67.4% with SN12C renal; 7.05% (active) in the test on UO-31 renal; 80.6% with TK-10 renal; 34% in the test with ACHN renal; 58.4% in the test with CAKI-1 renal; 59.7% with A498 renal. In addition, the growth in the test with CCRF-CEM leukemia was 21.4%; with MOLT-4 leukemia, 18.7%.
